Legend:
Experiment in all cases: log2 ratio of Biotin-Ahx-Ub-VS probe labelling (fragment/DMSO); higher = less target engagement (more negative = stronger competition), active = hit call of the paper (q ≤ 0.05, log2 ratio ≤ -1)
Details in all cases: compound concentration: 200 uM; treatment time: 3 h
OTUD6B = target: T1, OTUD6B (UniProt Q8N6M0)
T1 sequence (whole entry): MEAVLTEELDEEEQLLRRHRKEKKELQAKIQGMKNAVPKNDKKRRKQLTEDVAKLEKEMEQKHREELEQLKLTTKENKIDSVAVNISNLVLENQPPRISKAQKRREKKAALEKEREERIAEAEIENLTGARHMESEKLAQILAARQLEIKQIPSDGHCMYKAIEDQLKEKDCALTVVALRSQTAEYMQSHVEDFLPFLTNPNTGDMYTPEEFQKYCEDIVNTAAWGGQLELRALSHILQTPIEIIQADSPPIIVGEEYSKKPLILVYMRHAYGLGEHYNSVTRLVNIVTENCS
Outline: (§1)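 Global-median-normalised Spectronaut label-free quantities were compared by unpaired t-test, and values are average log2 ratios of fragment over vehicle. Only proteins with ≥2 unique peptides were used. HEK293T lysate (495 µg per sample) was treated in triplicate with fragment at 200 µM or vehicle for 3 h and then with Biotin-Ahx-Ub-VS at 0.5 µM final for 1 h. Labelled DUBs were then NeutrAvidin-enriched, digested with LysC and trypsin, and run by diaPASEF LC-MS/MS.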

OTUD7B = target: T2, OTUD7B (UniProt Q6GQQ9)
T2 sequence (whole entry): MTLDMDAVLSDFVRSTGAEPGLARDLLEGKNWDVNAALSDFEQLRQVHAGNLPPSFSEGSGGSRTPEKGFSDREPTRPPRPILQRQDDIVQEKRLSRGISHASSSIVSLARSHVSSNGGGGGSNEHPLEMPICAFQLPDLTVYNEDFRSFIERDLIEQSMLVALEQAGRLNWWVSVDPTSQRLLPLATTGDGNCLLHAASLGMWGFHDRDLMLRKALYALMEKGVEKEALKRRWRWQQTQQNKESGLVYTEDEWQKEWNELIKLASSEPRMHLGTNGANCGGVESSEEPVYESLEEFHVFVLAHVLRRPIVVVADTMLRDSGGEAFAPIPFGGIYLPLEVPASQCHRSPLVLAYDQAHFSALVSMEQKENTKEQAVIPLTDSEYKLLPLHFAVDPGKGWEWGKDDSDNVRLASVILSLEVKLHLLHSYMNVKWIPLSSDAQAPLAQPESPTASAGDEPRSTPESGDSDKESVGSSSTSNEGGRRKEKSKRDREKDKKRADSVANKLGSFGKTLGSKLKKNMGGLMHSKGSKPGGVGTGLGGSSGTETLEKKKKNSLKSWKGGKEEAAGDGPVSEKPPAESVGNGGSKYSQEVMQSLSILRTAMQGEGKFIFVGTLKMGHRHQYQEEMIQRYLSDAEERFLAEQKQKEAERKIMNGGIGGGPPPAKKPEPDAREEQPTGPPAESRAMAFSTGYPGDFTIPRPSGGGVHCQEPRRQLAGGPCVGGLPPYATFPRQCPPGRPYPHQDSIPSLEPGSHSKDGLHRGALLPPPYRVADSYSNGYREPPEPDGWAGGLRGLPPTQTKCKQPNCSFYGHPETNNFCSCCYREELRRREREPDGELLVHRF
Outline: as §1

PRPF8 = PRPF8 (UniProt Q6P2Q9)
Outline: as §1

PSMD7 = target: T3, PSMD7 (UniProt P51665)
T3 sequence (whole entry): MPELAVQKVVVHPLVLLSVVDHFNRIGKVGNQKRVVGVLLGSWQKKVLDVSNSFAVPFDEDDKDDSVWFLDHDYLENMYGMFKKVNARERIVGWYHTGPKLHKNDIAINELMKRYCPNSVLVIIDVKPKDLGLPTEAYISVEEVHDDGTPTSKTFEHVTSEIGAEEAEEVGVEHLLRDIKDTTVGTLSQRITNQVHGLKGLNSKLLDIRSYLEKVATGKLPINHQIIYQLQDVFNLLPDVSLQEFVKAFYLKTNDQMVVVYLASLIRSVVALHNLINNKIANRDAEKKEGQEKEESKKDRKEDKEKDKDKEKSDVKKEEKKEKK
Outline: as §1

UCHL1 = UCHL1 (UniProt P09936)
Outline: as §1

UCHL3 = target: T4, UCHL3 (UniProt P15374)
T4 sequence (whole entry): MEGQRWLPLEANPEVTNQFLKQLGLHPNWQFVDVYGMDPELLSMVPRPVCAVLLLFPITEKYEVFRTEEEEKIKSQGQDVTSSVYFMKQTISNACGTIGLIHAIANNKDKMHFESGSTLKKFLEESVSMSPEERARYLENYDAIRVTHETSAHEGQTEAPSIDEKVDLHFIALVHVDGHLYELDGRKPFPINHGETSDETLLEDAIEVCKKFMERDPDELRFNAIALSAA
Outline: as §1

UCHL5 = target: T5, UCHL5 (UniProt Q9Y5K5)
T5 sequence (whole entry): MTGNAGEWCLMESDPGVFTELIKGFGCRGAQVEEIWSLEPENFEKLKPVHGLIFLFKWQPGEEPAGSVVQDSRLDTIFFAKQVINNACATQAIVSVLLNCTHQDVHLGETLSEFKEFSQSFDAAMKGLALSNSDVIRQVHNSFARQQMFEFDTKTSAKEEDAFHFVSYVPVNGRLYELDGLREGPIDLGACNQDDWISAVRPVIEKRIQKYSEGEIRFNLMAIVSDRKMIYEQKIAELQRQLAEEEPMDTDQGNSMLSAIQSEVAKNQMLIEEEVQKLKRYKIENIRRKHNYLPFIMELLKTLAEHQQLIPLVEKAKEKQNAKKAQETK
Outline: as §1

USP10 = USP10 (UniProt Q14694)
Outline: as §1

USP15 = target: T6, USP15 (UniProt Q9Y4E8)
T6 sequence (whole entry): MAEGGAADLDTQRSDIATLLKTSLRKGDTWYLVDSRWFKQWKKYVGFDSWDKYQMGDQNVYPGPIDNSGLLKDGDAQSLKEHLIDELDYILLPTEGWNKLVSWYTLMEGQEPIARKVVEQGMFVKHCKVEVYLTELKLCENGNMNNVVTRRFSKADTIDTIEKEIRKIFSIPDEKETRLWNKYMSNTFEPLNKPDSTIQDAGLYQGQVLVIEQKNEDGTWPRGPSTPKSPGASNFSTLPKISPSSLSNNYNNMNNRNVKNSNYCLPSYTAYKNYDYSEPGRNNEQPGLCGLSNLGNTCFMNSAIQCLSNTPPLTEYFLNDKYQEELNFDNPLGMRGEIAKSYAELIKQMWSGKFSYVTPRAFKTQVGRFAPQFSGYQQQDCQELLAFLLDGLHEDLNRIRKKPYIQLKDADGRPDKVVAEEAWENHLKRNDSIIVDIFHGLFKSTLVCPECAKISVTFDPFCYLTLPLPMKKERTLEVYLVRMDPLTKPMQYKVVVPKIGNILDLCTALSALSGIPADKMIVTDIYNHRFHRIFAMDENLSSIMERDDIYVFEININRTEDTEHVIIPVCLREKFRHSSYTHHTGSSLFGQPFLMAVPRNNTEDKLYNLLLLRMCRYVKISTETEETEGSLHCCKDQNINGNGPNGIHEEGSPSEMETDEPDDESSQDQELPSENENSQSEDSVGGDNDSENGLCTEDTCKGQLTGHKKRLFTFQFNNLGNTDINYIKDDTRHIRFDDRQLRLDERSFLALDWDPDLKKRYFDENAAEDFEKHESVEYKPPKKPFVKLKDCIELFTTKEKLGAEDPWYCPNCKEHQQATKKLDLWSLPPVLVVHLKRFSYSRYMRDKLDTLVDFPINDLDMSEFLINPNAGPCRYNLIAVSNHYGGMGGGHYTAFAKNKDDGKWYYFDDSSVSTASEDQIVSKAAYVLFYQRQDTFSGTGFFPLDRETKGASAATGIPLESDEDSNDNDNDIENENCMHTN
Outline: as §1

Measured: log2 ratio of Biotin-Ahx-Ub-VS probe labelling

Sequence of USP10 (Q14694 whole entry): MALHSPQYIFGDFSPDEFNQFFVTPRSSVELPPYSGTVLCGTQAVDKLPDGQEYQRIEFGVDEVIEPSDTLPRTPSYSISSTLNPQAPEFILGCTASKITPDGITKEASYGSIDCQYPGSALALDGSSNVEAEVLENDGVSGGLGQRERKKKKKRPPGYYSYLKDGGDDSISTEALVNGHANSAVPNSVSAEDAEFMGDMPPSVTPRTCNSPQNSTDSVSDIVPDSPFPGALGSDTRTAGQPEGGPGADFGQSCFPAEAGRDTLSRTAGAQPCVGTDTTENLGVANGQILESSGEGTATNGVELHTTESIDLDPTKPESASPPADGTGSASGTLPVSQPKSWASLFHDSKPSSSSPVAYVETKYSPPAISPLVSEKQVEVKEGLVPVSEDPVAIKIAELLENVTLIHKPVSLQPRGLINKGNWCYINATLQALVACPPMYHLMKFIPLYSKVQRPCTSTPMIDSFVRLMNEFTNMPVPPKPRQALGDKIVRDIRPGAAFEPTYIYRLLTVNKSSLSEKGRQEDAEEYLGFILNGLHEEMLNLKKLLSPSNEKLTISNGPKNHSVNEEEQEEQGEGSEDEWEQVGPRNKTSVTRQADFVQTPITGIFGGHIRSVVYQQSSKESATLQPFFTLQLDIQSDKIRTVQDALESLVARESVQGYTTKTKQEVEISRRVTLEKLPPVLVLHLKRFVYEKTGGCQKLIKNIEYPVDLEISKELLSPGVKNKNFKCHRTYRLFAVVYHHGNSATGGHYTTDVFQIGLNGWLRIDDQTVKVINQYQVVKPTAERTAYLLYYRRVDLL
Sequence of UCHL1 (P09936 whole entry, looked up): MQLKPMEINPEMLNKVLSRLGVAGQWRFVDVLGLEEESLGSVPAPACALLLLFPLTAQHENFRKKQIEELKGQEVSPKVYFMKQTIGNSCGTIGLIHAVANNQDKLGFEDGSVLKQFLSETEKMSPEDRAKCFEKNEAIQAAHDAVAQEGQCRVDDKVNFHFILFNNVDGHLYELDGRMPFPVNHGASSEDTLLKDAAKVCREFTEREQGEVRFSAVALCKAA

Cc1ccc(N(CCC#N)C(=O)CCl)cc1C
active: OTUD7B -1.99 | UCHL1 -1.31
inactive: OTUD6B -0.133 | PRPF8 0.0257 | PSMD7 -0.41 | UCHL3 0.292 | UCHL5 -0.157 | USP10 -0.00551 | USP15 -0.234

Source: the supplement of paper PMC11732987, “Enantioselective OTUD7B fragment discovery through chemoproteomics screening and high-throughput optimisation” (Communications Chemistry, 2025)
